Screening data (PubChem)
Compounds with a hit are over-represented: about 4.6% of the library has one in this group of screens.
tim23-1 inh: inhibits growth of tim23-1 mutant yeast; S. cerevisiae tim23-1 growth, BacTiter-Glo luminescence, 24 h; inhibition, % at 20 µM; 1.3% of 330,000 active; AID 463212;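 active = growth inhibition of the mutant yeast at or above 50%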;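 note: temperature-sensitive mutant grown at 25 °C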
SKKanGAS inh: inhibitors of SKKanGAS S. pyogenes growth in kanamycin (SK-promoter or general growth effect); inhibition, % at 7.5 µM; AID 1662; BacTiter-Glo, 6 h; 1.3% of 300,000 active;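 active = mean replicate score, as percent of positive control median, at least 50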;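 note: strain carries kanamycin resistance gene driven by streptokinase promoter and grows in 40 µg/ml kanamycin; loss of luminescence reflects streptokinase promoter inhibition or plain growth inhibition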
NALP3 yeast inh: inhibitors of NALP3 inflammasome in yeast | inhibition, % at 10 µM | 0.39% of 330,000 active | Yeast reconstituted NLRP3/ASC/caspase-1, beta-gal luminescence, 24 h;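 active = inhibition of 50% or more; inactive = inhibition below 50%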
TIM10 inh: inhibits growth of TIM10 yeast strain | S. cerevisiae TIM10 strain growth, BacTiter-Glo luminescence, 24 h | inhibition, % at 10 µM | 1.4% of 330,000 active;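 active = inhibition of 40% or more at the single tested concentration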;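 note: wild-type TIM10 isogenic control strain grown at permissive 25 °C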
tim10-1 inh: inhibits growth of tim10-1 mutant yeast. S. cerevisiae tim10-1 ts strain growth, BacTiter-Glo, 24 h. inhibition, % at 20 µM. 2.2% of 330,000 active;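 active = inhibition of at least 40%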;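 note: mutant grown at 25 °C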
tim10-1 conf: confirmation of tim10-1 mutant yeast growth inhibitors. shares compounds with tim10-1 inh. S. cerevisiae tim10-1 ts strain growth, BacTiter-Glo, 24 h. inhibition, % at 20 µM. 56% of 7,400 active;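 active = inhibition of yeast growth at or above a set limit in either of two repeat tests at 20 µM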;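 note: tim10-1 mutant grown at permissive 25 °C to find synthetic lethal compounds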
Each line names hits and unclear results; the compound was inactive in the other large screens (follow-up assays come after a bar, where shown).

c1ccc(-c2csc3ncnc(-n4cnc5ccccc54)c23)cc1	tim10-1 inh 42 | tim10-1 conf 32
COc1ccc(NC(=O)COC(=O)Cc2c(F)cccc2Cl)cc1	tim10-1 inh 43.5 | tim10-1 conf inactive
CC(=O)c1ccc(OCc2cc(C(=O)N3CCC(c4ccncc4)CC3)no2)cc1	tim10-1 inh 44 | tim10-1 conf inactive
O=C(CN1CCN(S(=O)(=O)N2CCCCC2)CC1)Nc1ccc(Cl)c(Cl)c1	none
CCCOc1ccc(CSCCNC(=S)Nc2ccccc2)cc1	tim10-1 inh 46 | tim10-1 conf inactive
CCCCn1c(N)c(N(CC(C)C)C(=O)c2ccco2)c(=O)[nH]c1=O	none
CCOC(=O)c1c(C)oc2ccc(O)c(CN(C)C)c12	none
CN1CCN(C(=O)c2ccc3c(c2)NC(=O)/C(=C/c2ccccc2)S3)CC1	none
C=CCn1c2ccccc2c(=O)c2cc(C#CC3(O)CCCCC3)ccc21	none
CN(Cc1nc2ccccc2c(=O)[nH]1)C(=O)c1cccc(S(=O)(=O)N2CCc3ccccc32)c1	none (no result: SKKanGAS inh)
Cc1cccc(/C(N)=N/OC(=O)COc2ccc(Cl)cc2)c1	tim10-1 inh 50 (no result: SKKanGAS inh) | tim10-1 conf 46
CCOc1ccccc1NC(=O)N1CCc2ccccc2C1	none
O=C(OCc1nc2ccccc2s1)C1CCN(S(=O)(=O)c2cccs2)CC1	tim10-1 inh 48 | tim10-1 conf inactive
N/C(=N\OC(=O)c1ccc(F)cc1)c1cccc([N+](=O)[O-])c1	tim10-1 inh 47.9 | tim10-1 conf 63.0
CCOc1ccc(S(=O)(=O)N(C)CCO)cc1-c1nc2c(C(C)(C)C)nn(C)c2c(=O)[nH]1	none
COc1cc(OC)c(C(=O)O/N=C(\N)c2ccc(C)cc2)cc1OC	tim10-1 inh 46 | tim10-1 conf 49
CN(C(=O)c1nn(C)c2c1CSc1ccccc1-2)c1ccccc1Cl	tim10-1 inh 41 | tim10-1 conf inactive
CCOC(=O)CN1N=C(c2ccc(Cl)cc2)CCC1=O	none
Cc1ccc(S(=O)(=O)N(Cc2ccccc2)c2ccccc2C(=O)Nc2ccccc2C(=O)NCc2ccco2)cc1	none
CC(=O)NN1C(=O)/C(=C\c2ccc(O)cc2)SC1=S	none
O=C1NC(=O)/C(=C/c2ccccc2OCc2ccccc2)S1	tim10-1 inh 46.0 | tim10-1 conf 36.7
COc1ccc2c(c1OC)C(=O)N1N=C(c3ccc(-c4ccccc4)cc3)CC21 (configuration not stated)	none
CCCN1C(=O)c2ccccc2NC1c1ccc(Cl)c(Cl)c1 (configuration not stated)	none
O=C(NCCOc1ccccc1)C1CCC(=O)N(CCN2CCOCC2)C1 (configuration not stated)	none
Cc1cc(N(CCO)CCO)ccc1N=Nc1cc(F)ccc1F	tim10-1 inh 41 | tim10-1 conf 38
CCOc1cc(/C=N/NC(=O)CN2CCOCC2)ccc1OCc1ccc(Cl)cc1	tim10-1 inh 42 | tim10-1 conf inactive
CCOc1ccccc1NC(=O)CSc1nc2nc(-c3cccs3)cc(C(F)(F)F)c2c(=O)[nH]1	none
Cc1nn(Cc2ccc(Cl)cc2Cl)c(C)c1NC(=O)c1nn(C)cc1Cl	tim10-1 inh 44 | tim10-1 conf 38
Cc1cc(Nc2nc(Cl)c(Cl)cc2Cl)n(-c2ccccc2)n1	tim10-1 inh 45 | tim10-1 conf 34
CN(C)C(CNC(=O)c1ccc(S(=O)(=O)Nc2cccc(C(F)(F)F)c2)cc1)c1ccco1 (configuration not stated)	none
CSc1ccc(CCNC(=O)c2cccc3c2C(=O)N(C2CCCCC2)C3)cc1	tim10-1 inh 42 | tim10-1 conf inactive
COc1cc(CN2CCC(n3nccc3NC(=O)CCCc3ccccc3)CC2)ccc1F	none
NNc1nc(-c2ccccc2)nc2sc3c(c12)CCCC3	none
COc1ccc(OC)c(-n2c(SCC(=O)Nc3cc(C)on3)nnc2-c2c[nH]c3ccccc23)c1	tim10-1 inh 52 | tim10-1 conf inactive
Fc1ccc(Oc2nc(-c3ccccc3)nnc2C(F)(F)F)cc1	tim10-1 inh 50 | tim10-1 conf inactive
CCCN(CCC)c1ncnc2nc[nH]c12	tim10-1 inh 45 | tim10-1 conf inactive
CCc1cc2c(NCc3ccccc3)nc(C)nc2s1	tim10-1 inh 48.5 | tim10-1 conf inactive
COc1ccc(/C(N)=N/OC(=O)c2cccs2)cc1OC	tim10-1 inh 66 | tim10-1 conf 53
O=C(Nc1ccc2nc3ccccc3nc2c1)c1ccccc1	none (no result: tim23-1 inh, NALP3 yeast inh, TIM10 inh, tim10-1 inh)
COc1cccc(C(c2c(C)[nH]n(-c3ccccc3)c2=O)c2c(C)[nH]n(-c3ccccc3)c2=O)c1O	none
Cc1nc(SC2CC(=O)N(c3ccccc3)C2=O)n[nH]1 (configuration not stated)	none
COc1cc(/C=N/Nc2ccc(C(F)(F)F)cn2)cc(OC)c1O	none
CCCc1sc(N)nc1-c1ccc(Cl)cc1	tim10-1 inh 43 | tim10-1 conf inactive
COc1ccc(Br)cc1C(=O)Nc1cccc(C)c1	none
COC(/C(=N/O)c1ccc(Cl)cc1)c1ccccc1 (configuration not stated)	tim10-1 inh 47 | tim10-1 conf 31
COC(=O)c1ccc(/C=C/c2ccc3cccc(OC(C)=O)c3n2)cc1	SKKanGAS inh 53 | tim10-1 conf inactive
CCCCCOC(=O)Nc1nnc(CCCCC)s1	none
COCCNC(=O)c1c(N)n(/N=C/c2cccs2)c2nc3ccccc3nc12	tim10-1 inh 44 | tim10-1 conf inactive
O=C(NCCCc1ccc(F)cc1)C1CCC(=O)N(CC2CCCCC2)C1 (configuration not stated)	none
Cc1cc(C)nc(-n2nc(C)cc2Nc2ccccc2)n1	SKKanGAS inh 79, tim10-1 inh 41 | tim10-1 conf inactive
Cc1noc(C)c1CNCc1ccccc1	tim10-1 inh 42.1 | tim10-1 conf inactive
N/C(=N\OC(=O)CC1CCCCC1)c1ccc([N+](=O)[O-])cc1	tim10-1 inh 70 | tim10-1 conf 51
Cc1cc(-c2ccc(C)c(S(=O)(=O)NCC3CCN(Cc4ccc(F)cc4)CC3)c2)on1	tim10-1 inh 42 | tim10-1 conf inactive
CC(=O)CCc1oc2ccc(C)cc2c1-c1ccc(C)o1	tim10-1 inh 46.1 | tim10-1 conf 57.6
CCCc1nc2oc3cc(OC)ccc3c(=O)c2c(=O)n1Cc1ccco1	none
O=C(NCc1ccccn1)NC12CC3CC(CC(C3)C1)C2	none
